Measured values published in ChEMBL document CHEMBL3988442, “University of Dundee, Small-Polar-MMV Screening Library” (2021).
The whole screen tested about 48,000 compounds, of which about 13,000 (27%) showed an effect of 50% or more. Some of the results follow.

System: Wolbachia pipientis
Test: Anti-Wolbachia Cell-Based Screen
Type: functional
Parameters: scale not given: in the data most compounds retested in dose-response had high values
Details: 5 µM

SMILES	Percent Effect
COCc1cn(C[C@H]2CC3CCN2C[C@@H]3C(=O)Nc2ccccc2)nn1 (stereo partly drawn)	-0.5907%
Cc1cc(C)c(CNc2ncnc3c2cnn3C)c(=O)[nH]1	-6.133%
O=C(O)C(F)(F)F.O=C(O)C(F)(F)F.O=C1NCC[C@]12CN(Cc1cccnc1)C[C@H]2c1ccccc1	-5.552%
CN1CCN(Cc2ccoc2)Cc2cccnc21	-15.03%
CN1CCN2C(=O)N(C3CCOCC3)C[C@H]2C1	-7.245%
Cc1cc(CN2CC[C@H]3C(=O)N(c4ccsc4)CCO[C@H]3C2)no1.O=C(O)C(F)(F)F	-15.71%
CC(C)=CCN1C[C@H]2CC[C@@H]1CN(C(=O)Cc1c(C)nc(C)[nH]c1=O)C2	-7.395%
Fc1cnc(N2CCOCC3(CCCNC3)C2)nc1 (stereo not drawn)	-3.763%
O=C(c1ccco1)N1CCN2C[C@H](Oc3cncnc3)C[C@H]2C1	1.787%
COc1ncccc1CN1C[C@@H]2OCCN(CCN(C)C)[C@@H]2C1.O=C(O)C(F)(F)F.O=C(O)C(F)(F)F.O=C(O)C(F)(F)F	17.28%
CCCOc1ccc(C2SCC(=O)Nc3c2c(=O)[nH]n3C(C)C)cc1 (stereo not drawn)	107.1%
COCCN(C)C(C)Cc1ccccc1OC (stereo not drawn)	-4.833%
O=C(O)C(F)(F)F.O=C(O)C(F)(F)F.O=C1[C@H]2CN(Cc3ccncc3)C[C@H]2CN1c1cncnc1	-1.722%
Cc1noc(C)c1CN1C[C@@H]2C[C@@H](C)O[C@@H]2C1.O=C(O)C(F)(F)F	94.5%
CC(C)C(NC(=O)c1ccco1)C(=O)N1CCC2(CC1)OCCO2 (stereo not drawn)	-15.39%
CCCN1CCN(C(=O)c2cnccc2C)[C@H]2CS(=O)(=O)C[C@H]21	-10.68%
N#Cc1cccc(C(=O)NS(=O)(=O)c2ccc(C#N)c(Cl)c2)c1	-1.961%
CCn1ccnc1CN1CCNCC1C.Cl.Cl (stereo not drawn)	0.9214%
CN(C)CCN(C(=O)Cc1ccc2c(c1)OCCO2)C1CCN(C)CC1.O=C(O)CC(O)(CC(=O)O)C(=O)O	109%
N#Cc1cccc(CN2C[C@@H]3CN(c4ncccn4)C[C@@H]3C2)c1.O=C(O)C(F)(F)F	114.7%
Cc1ccc2c(n1)N(C)CCN(Cc1ccco1)C2.O=C(O)C(F)(F)F.O=C(O)C(F)(F)F	-3.328%
COC[C@@H]1CCC[C@]12CN(Cc1cccc(C)n1)CCO2.O=C(O)C(F)(F)F.O=C(O)C(F)(F)F	6.622%
CC(C)(C)n1ncc2c1NC(=O)CSC2c1ccc2c(c1)OCCO2 (stereo not drawn)	117.6%
Cc1noc(C)c1CN1C[C@@H]2OCCN(Cc3cnn(C)c3)[C@@H]2C1	-6.904%
Cc1nn(CCNC(C)Cn2cncn2)c(C)c1Cl (stereo not drawn)	-0.5097%
Cc1cc(CN2C[C@@H]3COC[C@]3(COCc3csc(C)n3)C2)no1.O=C(O)C(F)(F)F	-7.222%

SMILES	Percent Effect
CC(Cn1ccnc1)NS(=O)(=O)c1ccc(C#N)c(Cl)c1 (stereo not drawn)	2.375%
O=C1NCCC12CN(CC1CC1)CC21CCNCC1 (stereo not drawn)	-8.947%
CCC(=O)N1CCN(Cc2cnc(C)nc2)[C@H]2CS(=O)(=O)C[C@H]21	99.52%
O=C(C1CC=CC1)N1CCC2(CC1)OCCO2	105.5%
Cc1cc(CN2C[C@@H]3CN(Cc4ccsc4)CCO[C@@H]3C2)no1	-0.7027%
O=C(Nc1ccccc1)C1=NOC2(CCCNC2)C1 (stereo not drawn)	-15.15%
Cc1nc(COC[C@@H]2CC[C@H]3NCC[C@H]3O2)cs1.Cl.Cl	12.23%
Cc1ccc(CC(=O)N2CCN(CC(O)c3ccccc3)CC2)cn1 (stereo not drawn)	-5.029%
CN(C)C(=O)CN1C[C@@H]2CC[C@H](C1)N(Cc1c(Cl)cncc1Cl)C2	-12.98%
COc1ccc(C(=O)C2CCCN(Cc3ccncc3)C2)c(OC)c1 (stereo not drawn)	-2.027%
CO[C@@H]1CN(Cc2scnc2C)[C@@H]2CCCO[C@@H]21.O=C(O)C(F)(F)F.O=C(O)C(F)(F)F	-11.47%
C[C@@H]1CN(C2CCOC2)C[C@]12CCN(Cc1cccnc1)C2=O.O=C(O)C(F)(F)F.O=C(O)C(F)(F)F (stereo partly drawn)	-21.11%
CN1CCc2c(CNC(=O)c3nccn3C)cncc2C1.Cl.Cl.Cl	16.49%
CC(C)(C)n1cc(C2=CCN(CCNC(N)=O)CC2)cn1	-16.31%
Cc1ccccc1-n1cc(C2=CCN(CCn3cc[nH]c3=O)CC2)cn1	20.16%
Cc1cc(CC(=O)N2CCN(C)[C@@H]3CS(=O)(=O)C[C@@H]32)ccc1F	-18.64%
CCN1CCNC(=O)C12CCN(C(=O)c1ccccn1)CC2	120%
Cc1cc(C)n2nc(C(=O)N[C@H]3C[C@H]4CN(C)CCN4C3)cc2n1	-14.62%
CN(C)CCN1CCN(Cc2nccs2)Cc2cccnc21.O=C(O)C(F)(F)F.O=C(O)C(F)(F)F.O=C(O)C(F)(F)F	88.3%
Cc1csc(CN2CCC[C@]3(C[C@@H](Oc4ccccn4)CO3)C2)n1.O=C(O)C(F)(F)F.O=C(O)C(F)(F)F	133.6%
Cc1csc([C@H]2C[C@H]3CN(Cc4cc(C)on4)CC[C@@H]3O2)n1.O=C(O)C(F)(F)F	122.4%
Cc1cc(Cl)ccc1C(=O)C1CCCN(Cc2cnc(N(C)C)s2)C1 (stereo not drawn)	5.845%
CCCN1CC2(CCN(c3ncc(F)cn3)CC2)CC1C(=O)O (stereo not drawn)	2.005%
COc1ncnc(N)c1CNCCc1ccccc1	127.7%
CC[C@H]1CN2CC[C@H]1C[C@@H]2CNC(=O)Nc1cccc(C#N)c1	1.181%
CN(C)C(=O)[C@H]1CC[C@@H]2[C@@H](CCN2Cc2ccccn2)O1.O=C(O)C(F)(F)F.O=C(O)C(F)(F)F	1.437%

SMILES	Percent Effect
Cc1nnc(N2CCCC3(CN(Cc4ccncc4)CCO3)C2)o1.O=C(O)C(F)(F)F.O=C(O)C(F)(F)F (stereo not drawn)	-4.396%
CCOC(=O)N1CCCC2(CCCNC2)C1.Cl (stereo not drawn)	-10.87%
Cc1ccccc1CC(=O)N1C[C@H]2CC[C@@H]1CN(Cc1cccnc1)C2	5.499%
CCS(=O)(=O)N1CCN(C)c2ncccc2C1	97.89%
CNC(=O)[C@H]1C[C@@H]2CN(Cc3c(C)noc3C)C[C@@H]2N1C(C)=O.O=C(O)C(F)(F)F	-32.47%
Cc1cc(N(C)C)nc(C2CCCNC2)n1.Cl (stereo not drawn)	130.2%
CC(C)CN1CCC2(CC1)C(=O)Nc1ccc(C(=O)NC(C)C)cc12.O=C(O)C(F)(F)F	99.87%
O=C(O)C(F)(F)F.c1cncc(CN2C[C@H]3CCC[C@@H](CNc4cnccn4)[C@H]3C2)c1	134.5%
CC(C)N1CCOCC2(CN(Cc3ccccn3)CCO2)C1.O=C(O)C(F)(F)F.O=C(O)C(F)(F)F.O=C(O)C(F)(F)F (stereo not drawn)	-11.42%
O=C(N[C@H]1COC[C@@H]1N1CCCC1)c1csc(-c2cccs2)n1	103.2%
CN1CCOC(CN(C(=O)CN2CCCC2=O)c2nccs2)C1 (stereo not drawn)	101.5%
CC(C)C(NC(=O)c1ccccc1F)C(=O)N1CCC2(CC1)OCCO2 (stereo not drawn)	-11.28%
Cc1ccc2nc(C)c(C)c(C(=O)N[C@H]3COC[C@@H]3N3CCCC3)c2c1	-0.09991%
O=C(CSc1ccccn1)N1CCN(CCO)[C@@H]2CS(=O)(=O)C[C@@H]21	-2.402%
CNC(=O)c1ccc2c(c1)C1(CCN(CC3CC3)CC1)C(=O)N2.O=C(O)C(F)(F)F	108.4%
CCOCC(O)CN1CCN(C(=O)Cc2ccccc2Cl)CC1 (stereo not drawn)	-8.97%
COc1cccc(CC(C)NC(=O)NCCNC(C)=O)c1 (stereo not drawn)	-2.176%
CCc1ncc(CN(CCc2ccccc2)Cc2cccs2)cn1.O=C(O)CC(O)(CC(=O)O)C(=O)O	50.24%
C[C@H]1C[C@@H]2CCN(CC3CCOCC3)C[C@H]2O1	-3.08%
Cc1ccc(N2C[C@H]3CCN(Cc4ccncc4)C[C@H]3C2)nn1.O=C(O)C(F)(F)F	106.9%
Cc1c(CN2CCCC(C(=O)c3ccc(C(C)(C)C)cc3)C2)cnn1C (stereo not drawn)	35.11%
CN1C[C@H](NC(=O)c2cscn2)[C@@H]2OCCC[C@@H]21.O=C(O)C(F)(F)F	111.9%
O=C(O)C(F)(F)F.O=C(O)C(F)(F)F.c1cnc(N2CCN3C[C@H](Oc4cncnc4)C[C@H]3C2)nc1	105.8%
CCNC(=O)CN1CCSC2(CCCCC2)C1	-30.52%
Cc1noc(C)c1CN1C[C@H](OCC(=O)N(C)C)[C@H]2OCCC[C@H]21.O=C(O)C(F)(F)F	-4.98%
Cc1nc(CN2CCN(C(=O)COc3c(C)ccc(C)c3C)CC2)no1	0.1735%
